Laboratory results reported in PubChem BioAssay AID2174 (The Scripps Research Institute Molecular Screening Center, 2009).
The whole screen tested about 320,000 compounds, of which about 500 (0.16%) were called active. Only a selection was taken, and actives are over-represented in it overall. Values without a mark were called inactive.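 Rule for the calls: active = inhibition above the mean of all tested compounds plus 3 SD, set per campaign (cut at about 14% in these data); inactive = the rest.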

target: Acyl-protein thioesterase 1 (Homo sapiens) (UniProt O75608); assay: LYPLA1 inhibitors, primary screen, counter-screen for PME1 inhibitor project, biochemical, fluorescence polarization, FP-Rh probe ABPP (AID 2174); conditions: recombinant LYPLA1, FP-Rh probe fluorescence polarization; at 5.9 µM; hits give high values;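 note: inhibitors block serine hydrolase probe labeling of LYPLA1 so polarization falls; 0% = enzyme with DMSO and 100% = wells lacking LYPLA1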
Sequence (O75608 whole entry, looked up): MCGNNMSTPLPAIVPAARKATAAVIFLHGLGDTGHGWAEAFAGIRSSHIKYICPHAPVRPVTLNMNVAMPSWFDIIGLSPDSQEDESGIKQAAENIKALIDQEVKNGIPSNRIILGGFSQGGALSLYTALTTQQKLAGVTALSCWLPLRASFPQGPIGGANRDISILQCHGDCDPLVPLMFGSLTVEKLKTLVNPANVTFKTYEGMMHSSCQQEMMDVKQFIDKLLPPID

SMILES | inhibition
CCOc1ccc(C(=O)NCC(=O)N2CCN(c3ccc(C(F)(F)F)cn3)CC2)cc1 | 2.56%
O=C(NCc1ccccc1)[C@H]1C[C@@H]1[C@H](NP(=O)(c1ccccc1)c1ccccc1)c1ccccc1 | -4.27%
CCCCn1c(N)c(N(CC(C)C)C(=O)C2CSC3(C)CCC(=O)N23)c(=O)[nH]c1=O (stereo not drawn) | -1.21%
COc1ccc(CCNC(=O)CSc2nc(-c3ccc(OC)c(OC)c3)ccc2C#N)cc1 | -12.1%
O=C(O)c1ccccc1NC(=S)NC(NC(=O)c1ccccc1[N+](=O)[O-])C(Cl)(Cl)Cl (stereo not drawn) | 2.28%
CCc1[nH]nc(C(=O)N2CCCC(CO)(Cc3ccc(F)cc3F)C2)c1C (stereo not drawn) | -0.39%
O=c1[nH]n(-c2ccc([N+](=O)[O-])cc2)c(=O)c2ccccc12 | 22.9% (active)
CCOC(=O)C1(CC2CCCCO2)CCN(Cc2nc(-c3cccs3)oc2C)CC1 (stereo not drawn) | -3.08%
CC(C)(C)NC(=O)COc1ccc(CNc2ccc3[nH]c(=O)[nH]c3c2)cc1 | -1.08%
O=C(NC1CC1)C1=C[C@H](c2c[nH]c3ccccc23)C[C@H](OCc2ccc(CO)cc2)O1 | 0.98%
O=C(Nc1cccc(Cl)c1)c1cncn1-c1ccc(F)cc1 | -4.38%
COC(=O)c1sc(=S)n(-c2ccc(Cl)cc2)c1C | 0.52%
CCn1cc(CN2CCC(C(=O)Nc3cccc(-c4cccc(Cl)c4)c3)CC2)c(C)n1 | -1.53%
Cc1[nH]c2ccc(C(=O)N3CCN(C)CC3)cc2c1C | 2.14%
O=C(N/N=C/c1ccsc1)c1cc(O)cc(O)c1 | 3.13%
O=C(/C=C/c1cccc(C(F)(F)F)c1)N1CCN(c2ccccn2)CC1 | -2.76%
CCOC(=O)C1=C(CC)Nc2ccccc2N=C1NC(=O)c1cccc(S(=O)(=O)N2CCCC2)c1 | -0.79%
CCOc1ncccc1C(=O)OCC(=O)c1c[nH]c2ccccc12 | -4.27%
CCC(Cc1ccccc1)NC(=O)C1CCCCC1 (stereo not drawn) | -0.48%
COC(=O)c1ccc(CSc2ccc(S(=O)(=O)N3CCCCC3)cn2)cc1 | -1.32%
CCN1C(=O)/C(=C2/Sc3ccccc3N2CCCS(=O)(=O)O)SC1=S | 14.2% (active)
O=C(O)CCS(=O)(=O)c1ccc(-c2ccccc2)cc1 | -0.07%

SMILES | inhibition
CCOc1ccc2ccccc2c1/C=N/NC(=O)c1c(C)cc(C)[nH]c1=O | -5.43%
CCn1c(SCc2ccccc2)nc2cc(OC)c(OC)cc2c1=O | -1.81%
Cc1ccc(NC(=O)NNC(=O)c2sccc2-n2cccc2)cc1 | -1.32%
Cc1cc(C)c(C#N)c(SCC(=O)NN2CC(=O)N(c3ccccc3F)CC2=O)n1 | -0.67%
O=C(CN1C(=O)CCC1=O)Nc1ccc(S(=O)(=O)N2CCOCC2)cc1 | -5.25%
COc1ccccc1C(CNC(=O)c1cccc(S(=O)(=O)Nc2ccc(F)cc2)c1)N(C)C (stereo not drawn) | -0.85%
COc1ccc(S(=O)(=O)N(CCCN2CCCC2=O)Cc2cc3c(C)ccc(C)c3[nH]c2=O)cc1 | -0.26%
Cc1ccc(N2CCN(/N=C/c3cccs3)CC2)cc1 | 2.05%
COc1ccccc1N1CCN(C(=O)c2ccc(Cl)c(S(=O)(=O)N3CCCC3)c2)CC1 | 1.54%
Cc1ccc(N2CCN(C3=NC(=O)/C(=C\c4cccs4)S3)CC2)cc1 | 29% (active)
O=C(COc1ccc(Cl)cc1)N1CCN(S(=O)(=O)c2ccc(Cl)cc2)CC1 | -0.66%
CC(C)CC1(C(=O)NCc2ccccn2)C=CCN1C(=O)c1ccccc1 (stereo not drawn) | 0.98%
COc1cccc(NC(=O)C2CCCN2C(=O)OCc2ccccc2)c1 (stereo not drawn) | 1.14%
O=C(NCCCc1ccccc1)c1cc(COc2c(F)cccc2F)on1 | -0.18%
CC(C)c1ccc(S(=O)(=O)N2CCN(C(=O)CN3C(=O)NC(C)(c4ccccc4)C3=O)CC2)cc1 (stereo not drawn) | 0.26%
COc1cccc(NC(=O)N2CCCC2C(=O)NC2CCCCC2)c1 (stereo not drawn) | 15.1% (active)
CCCCCCNCCn1cnc2c(N)ncnc21 | -4.2%
Cc1c(Nc2nc3ccccc3nc2NS(=O)(=O)c2cccs2)c(=O)n(-c2ccccc2)n1C | -0.16%
COc1cnn(-c2ccc([N+](=O)[O-])cc2)c(=O)c1Cl | 3.8%
CC[N+](C)(CC)CCC[n+]1c(-c2ccccc2)c2cc(N)ccc2c2ccc(N)cc21 | 60.1% (active)
COc1ccccc1-n1c(=S)[nH]c2c(sc(=S)n2-c2ccc(C)cc2C)c1=O | 2.01%
